According to PubChem BioAssay (Tox21):
Records with an inconclusive call do not appear. Values without a mark were called inactive. Calls come from the whole dose curve; as a rule, active = well fitted cell-killing curve with a large enough effect in the repeat runs; inconclusive = weak or mixed curves; inactive = no such curve, though single readings can be large or run the other way.

experiment: qHTS assay to identify small molecule antagonists of the androgen receptor (AR) signaling pathway - cell viability counter screen (AID 743033; note: nearly all actives have a fitted effect of over 45% in size); conditions: AR-bla HEK293 viability, CellTiter-Glo luminescence, 16 h; series mostly up to 58.5 µM; activity change, negative = cytotoxicity: at the top concentration
Source text: National Center for Advancing Translational Sciences [NCATS]
NIH Chemical Genomics Center [NCGC]
U.S. Environmental Protection Agency [EPA]
National Institutes of Environmental Health Sciences [NIEHS]
National Toxicology Program [NTP]
U.S. Food and Drug Administration [FDA]
Androgen receptor (AR), a nuclear hormone receptor, plays a critical role in AR-dependent prostate cancer and other androgen related diseases. Endocrine disrupting chemicals (EDCs) and their interactions with steroid hormone receptors like AR may cause disruption of normal endocrine function as well as interfere with metabolic homeostasis, reproduction, developmental and behavioral functions. To identify the compounds that inhibit AR signaling, GeneBLAzer AR-UAS-bla-GripTite cell line (Invitrogen, Carlsbad, CA, USA) containing a beta-lactamase reporter gene under control of an Upstream Activator Sequence (UAS) stably integrated into HEK293 cells was used to screen the Tox21 10K compound library. The cytotoxicity of the Tox21 compound library against the AR-bla cell line was tested in parallel by measuring the cell viability using CellTiter-Glo assay in the same wells.
Tox21 Assay Protocol Summary:
AR-bla cells were dispensed at 2,000 cells/5 uL of assay medium per well into black wall/clear-bottom 1536-well plates using a Multidrop Combi (ThermoFisher Scientific, Waltham, MA) dispenser. After the assay plates were incubated at a 37C and 5% CO2 for 4 hr, 23 nL of compounds dissolved in DMSO, positive controls or DMSO only was transferred to the assay plate by a Pintool station (Kalypsys, San Diego, CA), followed by addition of 1 uL of agonist (R1881) in culture medium using a Bioraptr Flying Reagent Dispenser (FRD) workstation (Beckman Coulter, Indianapolis, IN, USA). The plates were incubated at a 37C and 5% CO2 for 16 h. After 1 uL of LiveBLAzerTM B/G FRET substrate was added using a Bioraptr FRD, the plates were incubated at room temperature for 2 h and fluorescence intensity was measured by an Envision plate reader (PerkinElmer, Shelton, CT). For cell viability readout that measures cytotoxicity, 4 ul/well of CellTiter-Glo reagent was added into the assay plates using a Bioraptr FRD. After 30 min incubation at room temperature, the luminescence intensity in the plates was measured using a ViewLux (PerkinElmer) plate reader.
% is set by controls: 0 for no effect and ±100 for the full control effect.

Compound | activity change, negative = cytotoxicity
C[C@]12CCC(=O)C=C1CC[C@@H]1[C@@H]2CC[C@@]2(C)[C@H]1CC[C@]2(O)C(=O)CO | -17.3%
CCNCCO | -5.75%
CCN(CCCc1ccccc1)CCCc1ccccc1 | -9.95% [at 27 µM]
Cc1ccsc1C(=CCCN1CCC[C@@H](C(=O)O)C1)c1sccc1C | 4.64%
Oc1ccccc1C=NCc1ccccc1 | -7.99%
CC(=O)Nc1ccc(C)c(Cl)c1 | -0.884%
NC(=O)Cc1cccc(C(=O)c2ccccc2)c1N | -1.42%
O=CCCc1ccccc1 | 4.48%
CS(=O)(=O)c1ccc([C@@H](O)[C@@H](CF)NC(=O)C(Cl)Cl)cc1 | 4.51% [at 27 µM]
O=C(O)c1cccc(Cl)c1Cl | 1.13%
NCCC(O)(P(=O)(O)O)P(=O)(O)O | 1.34%
CCN[C@H]1CN(CCCOC)S(=O)(=O)c2sc(S(N)(=O)=O)cc21 | -12% [at 27 µM]
N#Cc1ccc(C(c2ccc(C#N)cc2)n2cncn2)cc1 | -8.14%
CCC(=O)O[C@]1(C(=O)SCF)[C@H](C)C[C@H]2[C@@H]3C[C@H](F)C4=CC(=O)C=C[C@]4(C)[C@@]3(F)[C@@H](O)C[C@@]21C | -23.1% [at 27 µM]
CC(C)Nc1nc(N)nc(Cl)n1 | 7.02%
CC1(C)C(=O)N(Cl)C(=O)N1Br | 3.16%
Cc1ccc(C)c(N)c1 | 3.67%
O=c1[nH]cnc2c1ncn2[C@@H]1O[C@H](CO)[C@@H](O)[C@H]1O | -13.2%
CCN(O)CC | 5.56%
CC(CNC1CCCCC1)OC(=O)c1ccccc1 (stereo not given) | -29.4% [at 27 µM]

Compound | activity change, negative = cytotoxicity
CC(=O)Oc1cc(C(C)C)c(OCCN(C)C)cc1C | 2.06% [at 27 µM]
Cc1cc2nc(N)sc2cc1C | -10.3% [at 78.9 µM]
OCCN(CCO)CCN(CCO)CCO | -14.9%
NNS(=O)(=O)c1ccc(Oc2ccc(S(=O)(=O)NN)cc2)cc1 | -0.927%
C[C@@H](N)C(=O)O | 8.33%
CN1C(=O)CC(c2ccccc2)C1=O (stereo not given) | 3.78%
ICCc1ccccc1 | -4.64%
CC(C)NCC(O)COc1ccc(CCOCC2CC2)cc1 (stereo not given) | -5.56%
CC(C)=CCC[C@](C)(O)[C@@H]1CC=C(C)CC1 | -18.2%
C=CCCC=C | 0.428% [at 78.9 µM]
CCCCC(CC)COC(=O)COc1cc(Cl)c(Cl)cc1Cl (stereo not given) | 2.29%
CCN1CC(CCN2CCOCC2)C(c2ccccc2)(c2ccccc2)C1=O (stereo not given) | -0.579%
CCCCCCCCc1ccc(S(=O)(=O)O)cc1 | -6.58%
O=C(Cl)c1cccc([N+](=O)[O-])c1 | -0.0388%
CCCN(CCC)C(=O)C(CCC(=O)O)NC(=O)c1ccccc1 (stereo not given) | 0.53%
CC(C)(C)C1CCCCC1=O (stereo not given) | 13.4%
O=C(C(Cl)Cl)N1CCOC12CCCCC2 | 3.09%
CC1=C(CC(=O)O)c2cc(F)ccc2/C1=C\c1ccc(S(C)(=O)=O)cc1 | -8.63%
CCCOCCC | 1.88%
CC(C)OC(C)C | -3.7% [at 78.9 µM]
